# S1P4 ag = agonists of human S1P4 receptor | O95977 | S1P4-expressing cell line, agonist reporter assay | activation, % at 4.98 µM | 220,000 compounds, 0.35% hits | AID 1509; in the data active means activation above about 11%;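 further: 0% = DMSO vehicle and 100% = reference agonist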
# Target sequence (O95977 whole entry, looked up): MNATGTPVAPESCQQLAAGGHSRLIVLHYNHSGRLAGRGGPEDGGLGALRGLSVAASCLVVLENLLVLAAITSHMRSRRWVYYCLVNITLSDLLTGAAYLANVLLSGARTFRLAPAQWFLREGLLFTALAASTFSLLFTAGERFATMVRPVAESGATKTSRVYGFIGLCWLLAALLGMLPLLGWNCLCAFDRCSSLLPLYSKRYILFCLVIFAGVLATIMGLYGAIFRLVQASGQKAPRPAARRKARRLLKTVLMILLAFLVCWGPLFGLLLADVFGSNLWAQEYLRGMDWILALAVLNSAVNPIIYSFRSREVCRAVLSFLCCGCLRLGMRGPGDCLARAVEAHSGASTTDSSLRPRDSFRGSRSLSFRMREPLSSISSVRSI
# S1P4 antagonist = human S1P4 receptor antagonism | inhibition, % at 4.98 µM | S1P4-expressing cells, antagonist mode, reporter read-out | 220,000 compounds, 0.26% hits; in the data active means inhibition above about 29%;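 further: 0% = wells stimulated with agonist and 100% = vehicle wells without agonist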
# Hsp70 activator = Hsp70 transcriptional activation, primary screen; HeLa Hsp70 promoter luciferase reporter, luminescence; scaled: vehicle 0, proteasome-inhibitor control 100%; activation, % at 10 µM; 200,000 compounds, 0.04% hits;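 active means activation above the mean across all tested compounds plus 3 SD, cutoff set per campaign, cut at about 5.5% in these data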;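 further: 100% = MG132 at 30 µM as the positive control and 0% = DMSO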
# CHOP inhibitor = blocks CHOP induction under ER stress | 220,000 compounds, 3.8% hits | CHO-K1 CHOP-promoter luciferase, tunicamycin-induced, 15-18 h | AID 2732 | inhibition, % at 10 µM;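 active means compounds that reduced the stress-induced luciferase reporter signal by more than about 70% of percent inhibition, limit read from the data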;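 further: 0% = tunicamycin plus vehicle and 100% = wells without tunicamycin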
# CHOP inh conf = confirmation of CHOP induction inhibitors | shares compounds with CHOP inhibitor | CHO-CHOP promoter luciferase reporter, tunicamycin-induced, luminescence | inhibition, % at 10 µM | 2,100 compounds, 45% hits | AID 504437;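 active means mean of three repeat readings of reporter signal inhibition above a set limit, cut at about 70% in these data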;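 further: 0% = tunicamycin plus vehicle and 100% = wells lacking tunicamycin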
# * marks the source's active call; other numbers are inactive results; . = not tested or not shown. A selection: hits, their analogues and other compounds. The true share with any hit is near 4.2%.
SMILES,S1P4 ag,S1P4 antagonist,Hsp70 activator,CHOP inhibitor,CHOP inh conf
CCOC(=O)C1CCN(C(c2cc3ccc(C)c(C)c3[nH]c2=O)c2nnnn2C2CCCCC2)CC1 (stereo unspecified),1,4,0,6,.
Cn1nnnc1Sc1ncnc2scc(-c3ccc(F)cc3)c12,7,-12,0,-22,.
CCN(CC)S(=O)(=O)c1ccc(N=Nc2c(C)[nH]n(C(N)=S)c2=O)cc1,1,2,0,2,.
COc1ccc(-c2cc(C(=O)NNC3=NCCC3)c3c(C)nn(-c4ccccc4)c3n2)cc1,0,-2,0,27,.
Cc1ccc(-c2nc(N)sc2-c2ccc(C)cc2)cc1,2,-7,0,97*,114*
Cc1cc(C(=O)N/N=C/c2cc(Br)ccc2OC(=O)c2ccccc2Cl)n[nH]1,2,-1,0,99*,34
CN(CC(=O)Nc1ccc(OC(F)(F)F)cc1)C1CCCCC1,1,-10,0,45,.
O=C(Nc1ccc(F)c(Cl)c1)Nc1csc2ccccc12,-1,4,.,99*,26
CCN(CC)CCCNC(=O)c1ccc(Cl)c(S(=O)(=O)Nc2ccccc2OC)c1,-2,-4,0,20,.
O=C1CN(C(=O)COc2ccc(Br)cc2F)c2ccccc2N1,-2,-13,0,-6,.
CCOC(=O)c1cc([N+](=O)[O-])c([N+](=O)[O-])cc1NC(C)=O,2,-21,0,107*,91*
CCOC(=O)C1=C(O)/C(=C\c2ccc(CNC(=O)C(=O)Nc3ccc(C)c(C)c3)o2)N=C1C,-1,-7,0,109*,-3
Cc1cc(C2=NNC(=NC3CC3)SC2)c(C)n1-c1ccccc1,1,-18,0,106*,121*
CCOC(=O)c1cc(-c2cccs2)nc2c1c(C)nn2-c1ccccn1,0,4,0,99*,100*
CCc1nnc(NC(=O)CSc2ccc(-c3nc4ccc(C)cc4[nH]3)cn2)s1,-1,6,0,100*,1
COC(=O)Oc1ccc(/C=N/NC(=O)CSCc2ccccc2Br)cc1OC,-1,-12,0,96*,75*
Oc1cccnc1CCc1ccccc1,0,-21,0,-18,.
O=C(CC12CC3CC(CC(C3)C1)C2)NC(=S)NCc1ccco1,1,7,0,-9,.
Cc1ccc(-c2csc3nc4c5ccccc5c(NCCCN(C)C)nn4c(=O)c23)cc1,9,-30,0,102*,-305
O=[N+]([O-])c1ccc(/C=N/n2c(C3CCCCC3)n[nH]c2=S)cc1,0,3,0,105*,113*
CN(C)C(=O)CCc1nc(-c2ccc(C(C)(C)C)cc2)no1,-1,-32,0,44,.
O=C(CN1C(=O)C2CC=CCC2C1=O)NC1CCCCC1 (stereo unspecified),-2,-5,0,0,.
CCn1cc(Cl)c(C(=O)N2N=C(c3ccc4ccccc4c3)CC2c2ccccc2O)n1 (stereo unspecified),2,-1,0,97*,61
O=C(/C=C/c1cccc([N+](=O)[O-])c1)n1cnc2ccccc21,0,12,0,107*,116*
O=S(=O)(c1ccc(-c2csc(Nc3ccc(Br)cc3)n2)cc1)N1CCCC1,0,-5,0,40,.
SMILES,S1P4 ag,S1P4 antagonist,Hsp70 activator,CHOP inhibitor,CHOP inh conf
CCN(CC)c1ccc(/C=N/NC(=S)NCc2ccccc2)c(O)c1,2,2,0,100*,-66
Cc1nc(Nc2nc(CSc3nc4ccccc4[nH]3)cc(=O)[nH]2)nc2ccccc12,0,0,0,99*,87*
O=C(COC(=O)/C=C/c1cccc(Br)c1)NCCC1=CCCCC1,-1,-40,0,96*,-1
COc1ccc(OCC(O)Cn2c(Br)nc3c2c(=O)[nH]c(=O)n3C)cc1 (stereo unspecified),3,2,0,16,.
COCCn1cnc2c(c1=O)c1nc3ccccc3nc1n2/N=C/c1cccc(OC)c1,-1,9,.,101*,107*
N#C/C(=C/c1ccc(N2CCCCCC2)o1)c1cccc(F)c1,-1,1,1,104*,28
Cc1cc(NC(=O)CSc2nc3sc4c(c3c(=O)n2C)CCCC4)no1,0,-17,-1,30,.
CS(=O)(=O)c1ccccc1-c1nc(-c2cc(C(F)(F)F)cc(C(F)(F)F)c2)no1,3,-9,0,44,.
Cc1ccc(C2=NN(S(=O)(=O)c3ccccc3)C(c3ccccc3O)C2)cc1 (stereo unspecified),-2,-29,-1,106*,38

# Screens as filed in PubChem BioAssay.
